Only some compounds are listed: those with a hit (about 22% of all), similar ones and a draw of the others.
CYP2C19 inh: blockers of cytochrome P450 2C19 activity – biochemical, luminescence, ADME assay, primary screen. CYP2C19 Supersomes, luciferin-H EGE luminescence, 30 min. P33261. inhibition, % at 5 µM. hit rate 21% among 96,000;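 active = CYP2C19 inhibition above a set limit at 5 µM in the primary screen, cut at about 50% in these data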;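 note: plate controls were negative control wells for no effect and 2.5 mM tranylcypromine positive control for full effect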
CYP2C19 activ: human CYP2C19 activators, primary screen, biochemical, luminescence; Cytochrome P450 2C19 (Homo sapiens), P33261; recombinant CYP2C19, luciferin-H EGE luminescence; active compounds read high; 0 = fully inhibited enzyme, 1 = untreated enzyme; activation factor at 5 µM; 96,000 tested, under 10 active;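 active = activation factor of at least 2 at 5 µM in the primary screen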;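 note: 0 = wells with 2.5 mM tranylcypromine and 1 = vehicle-only wells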
CYP2C9 act: human CYP2C9 activators, primary screen, biochemical, luminescence. Cytochrome P450 2C9 (Homo sapiens), P11712. recombinant CYP2C9, luciferin-H conversion; active compounds read high; factor 1 = untreated enzyme, 0 = blocked. activation factor at 5 µM. hit rate 1.4% among 96,000;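 active = activation factor of 2 or more for CYP2C9 at a 5 µM dose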;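 note: 0 = sulfaphenazole-blocked wells and 1 = vehicle-only wells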
Target sequence (P11712 whole entry, looked up): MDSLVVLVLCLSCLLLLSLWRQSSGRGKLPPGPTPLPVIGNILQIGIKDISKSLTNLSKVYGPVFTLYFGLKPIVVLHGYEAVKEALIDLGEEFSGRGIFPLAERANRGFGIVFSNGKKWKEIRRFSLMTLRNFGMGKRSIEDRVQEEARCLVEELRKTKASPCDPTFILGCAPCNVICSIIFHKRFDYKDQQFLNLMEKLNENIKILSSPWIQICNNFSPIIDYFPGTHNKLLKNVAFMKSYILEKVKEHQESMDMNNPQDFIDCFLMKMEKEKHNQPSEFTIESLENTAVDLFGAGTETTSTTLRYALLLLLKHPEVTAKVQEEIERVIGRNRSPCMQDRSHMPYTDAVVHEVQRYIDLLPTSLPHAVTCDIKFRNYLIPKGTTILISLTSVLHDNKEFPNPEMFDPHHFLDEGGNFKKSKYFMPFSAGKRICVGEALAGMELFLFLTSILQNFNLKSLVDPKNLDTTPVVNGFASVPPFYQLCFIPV
CYP2C9 inh: blockers of cytochrome P450 2C9 activity – biochemical, luminescence, ADME assay, primary screen | inhibition, % at 5 µM | CYP2C9 Supersomes, luciferin-H conversion | AID 777, 2007 | hit rate 20% among 96,000 | P11712;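 active = blocking of liver enzyme CYP2C9 beyond about 50% at 5 µM, limit read from the data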
Measles CPE: compounds protecting cells from measles virus cytopathic effect, primary screen, measles RdRp inhibitor project, single point, MLSMR library, absorbance | protection (pct of control), % at 4 µM | hit rate 1.5% among 140,000 | Measles virus-infected cells, CPE protection | AID 841, 2007; in the data active = protection mostly above about 24%, no sharp cut-off; inactive = mostly below about 26%
Numbers without * were called inactive; nt = no result given.

SMILES	CYP2C19 inh	CYP2C19 activ	CYP2C9 act	CYP2C9 inh	Measles CPE
COc1ccc(-c2cnc(SCC(=O)Nc3ccc4c(c3)OCO4)n2Cc2ccco2)cc1	95.9*	0	0	99.5*	14.6
Cc1cccc(NC(=O)c2ccc(C3SCC(=O)N3CCc3ccccc3)cc2)c1C (stereo not drawn)	82.3*	0.2	0.1	89.3*	7.5
COC(=O)c1c(C)oc2ccc(N(C(=O)c3ccncc3)S(=O)(=O)c3ccc(C)cc3)cc12	100.0*	0	0	98.5*	6.8
O=C(CN1CCN(Cc2ccc3c(c2)OCO3)CC1)Nc1ccc(F)cc1	nt	nt	nt	nt	32.4
CC(C)n1c(SCCCc2ccccc2)nc2c1c(=O)[nH]c(=O)n2C	24.2	0.8	0.8	21.4	23.6
O=C(c1cccc(Cl)c1)N1CCCC(c2ccc(Cl)cc2)=N1	61.7*	0.4	0.5	48.1	5.6
CCOC(=O)N1CCN(C(=O)CS(=O)Cc2nc(-c3ccc(C)cc3)oc2C)CC1 (stereo not drawn)	10.0	0.9	0.7	26.6	2.6
O=C(Cc1cccs1)Nc1nc(-c2ccccc2)cs1	50.7*	0.5	0.4	60.7*	2.5
Cc1cc(NC(=O)c2ccc(COc3ccc(Cl)c(C)c3)o2)no1	29.8	0.7	0.8	18.0	5.6
CC(C)(C)c1ccccc1OCCN1CCCC1	-7.4	1.1	1.2	-15.9	13.2
O=C(Nc1ncnc2sc3c(c12)CCCCC3)c1ccccc1	51.3*	0.5	0.8	16.7	23.5
Cn1c(=O)n(C)c2cc(S(=O)(=O)NCCO)ccc21	-20.7	1.2	1.4	-43.4	19.2
CCc1nc2ccc(F)cc2c(C(=O)NC2CCCCC2C)c1C (stereo not drawn)	36.7	0.6	0.2	76.9*	2.3
Cc1ccc(CSc2nnc(SCC(=O)N/N=C/C=C/c3ccccc3[N+](=O)[O-])s2)cc1	nt	nt	nt	nt	16.9
CCC(CC)C(=O)Nc1c(C)n(C)n(-c2ccccc2)c1=O	2.7	1	0.5	51.2*	47.9*
CCOc1ccccc1-n1c(SCC(=O)NC(C)(C)C)nnc1-c1ccoc1C	40.0	0.6	0.6	35.5	5.6
CC1(C)CC(=O)C2=C(C1)NC(=O)CC2c1cccc(F)c1 (stereo not drawn)	-3.7	1	0.9	10.4	43.4*
CCOC(=O)c1ccc(NS(=O)(=O)N2CCCCCC2)cc1	8.7	0.9	0.3	67.5*	4.5
CCCCn1c(SCC(=O)Nc2nnc(CC)s2)nc2c1c(=O)n(C)c(=O)n2C	-7.0	1.1	1	1.2	7.6
N#C/C=C1/NC(=O)c2ccccc2S1	8.6	0.9	0.4	62.4*	14.4
O=C(NC1CCN(Cc2ccccc2)CC1)C1CCCN(S(=O)(=O)c2cccc3nonc23)C1 (stereo not drawn)	53.1*	0.5	1.1	-14.7	14.1
CCn1c(=O)c(C(=O)NCc2ccc(OC)c(OC)c2)c(O)c2ccccc21	40.0	0.6	0	95.4*	15.0
Cc1nc(NCCN2CCOCC2)c2nnn(Cc3c(F)cccc3Cl)c2n1	38.1	0.6	0.9	14.3	6.5
COc1ccc(NS(=O)(=O)c2ccc(NC(=O)CCNS(=O)(=O)c3ccc(C)cc3)cc2)cc1	nt	nt	nt	nt	2.3
Cc1ccc(C2CC(=O)N3CN(c4ccc(Br)cc4)CSC3=C2C#N)o1 (stereo not drawn)	90.1*	0.1	0	97.9*	8.6
SMILES	CYP2C19 inh	CYP2C19 activ	CYP2C9 act	CYP2C9 inh	Measles CPE
CCCN1CCN(CCCNC(=O)c2cc3c(=O)n(C)c4ccccc4c3n2C)CC1	-14.5	1.1	0.3	67.2*	6.4
CCN1C(=O)c2cccc3c(S(=O)(=O)Nc4nc(C)cs4)ccc1c23	22.6	0.8	0.1	92.6*	3.3
COc1ccccc1NS(=O)(=O)c1cccc(C(=O)NN=C2CCCCCC2)c1	nt	nt	nt	nt	7.7
CCNc1nc(NCC)n2c(SCC(=O)c3ccc(C(C)C)cc3)nnc2n1	nt	nt	nt	nt	2.7
O=C(/C=C\c1cccs1)c1c(O)ccc2ccc(=O)oc12	nt	nt	nt	nt	7.7
O=C(N/N=C/c1ccccc1F)NC1CCCCC1	nt	nt	nt	nt	18.8
CC1(C)CC(=O)C2=C(C1)NC(=O)CC2c1ccccc1F (stereo not drawn)	14.0	0.9	0.9	14.3	11.3
COC(=O)C1=C(C)N(C)C(C)=C(C(=O)OC)C1c1ccc(Cl)cc1	28.4	0.7	0.4	57.9*	1.6
Brc1ccc(CSc2ncnc3nc[nH]c23)cc1	55.8*	0.4	0.8	19.0	17.7
CC(=O)Nc1ccc2c(c1)C(=O)N(c1ccc(C)cc1)C2=O	18.3	0.8	0.6	37.9	10.5
COc1cc2c(cc1NS(=O)(=O)N1CCCC1)oc1ccccc12	82.0*	0.2	2*	-95.0	17.4
NC(=O)C1(N2CCCCC2)CCN(C(=O)CSc2nc(C(F)(F)F)cc(=O)[nH]2)CC1	6.6	0.9	1.1	-7.2	20.2
Cc1cc(OCCSc2nnc(-c3cccs3)n2C)ccc1Cl	62.0*	0.4	0.6	40.3	5.4
COCc1[nH]nc2c1C(c1ccc(OC)cc1)C(C#N)=C(N)O2 (stereo not drawn)	30.7	0.7	0.6	37.1	11.7
CCOC(=O)C1CCCN(S(=O)(=O)c2cc(Br)cc3c2N(C(=O)C2CC2)CC3)C1 (stereo not drawn)	38.3	0.6	2.9*	-192.9	15.9
COc1ccc(S(=O)(=O)N2CCC(C(=O)NCc3ccccn3)CC2)cc1Cl	32.2	0.7	2.2*	-119.8	15.5
CCCCCCc1c(O)nc(SCC(=O)O)[nH]c1=O	17.4	0.8	0.7	28.2	3.7
CC(=O)Nc1ccc(NC(=O)CCCCCN2C(=O)c3ccccc3C2=O)cc1	39.8	0.6	0.1	92.5*	9.3
CCOc1cc(C(=O)NC(C)COC)cc(OCC)c1OCC (stereo not drawn)	-7.9	1.1	1.1	-12.4	5.1
C/C=C(\C)CN1CCN(c2ccc(C)cc2)CC1	85.9*	0.1	1	-1.3	19.7
COc1cc(C(O)P(=O)(OC(C)C)c2ccc(N(C)C)cc2)cc(OC)c1OC (stereo not drawn)	42.8	0.6	0.8	16.6	8.4
O=C(Nc1ccc(Cc2ccncc2)cc1)c1ccc(Br)o1	86.7*	0.1	0	96.8*	20.3
O=C(O)CONC(=O)c1cc(OCC(F)(F)F)ccc1OCC(F)(F)F	-0.9	1	1	-2.7	5.2
Cc1ccccc1-c1nc(S(=O)(=O)c2ccc(Br)cc2)c(NCc2cccnc2)o1	82.0*	0.2	0.3	66.3*	1.3
Brc1ccc2ncnc(Nc3ccc(N4CCOCC4)cc3)c2c1	9.9	0.9	1.1	-7.8	9.0
